# Assay results reported in PMC7862700, “An all-to-all approach to the identification of sequence-specific readers for epigenetic DNA modifications on cytosine”.
# Legend:
# Assay in all cases: DAPPL (digital affinity profiling via proximity ligation, sequencing); 10 mM Tris-HCl pH 7.5, 50 mM NaCl, 1 mM DTT, 4% glycerol, room temperature, 30 min; GST-TFs on glutathione beads, 16-mer random dsDNA library, 0.1% formaldehyde crosslink after washing; high values mean tight binding
# FLI1 = target: T1, FLI1 (Homo sapiens, UniProt Q01543 1-452); settings: protein: recombinant; tags: N-terminal GST; dsDNA, one strand shown
# T1 sequence: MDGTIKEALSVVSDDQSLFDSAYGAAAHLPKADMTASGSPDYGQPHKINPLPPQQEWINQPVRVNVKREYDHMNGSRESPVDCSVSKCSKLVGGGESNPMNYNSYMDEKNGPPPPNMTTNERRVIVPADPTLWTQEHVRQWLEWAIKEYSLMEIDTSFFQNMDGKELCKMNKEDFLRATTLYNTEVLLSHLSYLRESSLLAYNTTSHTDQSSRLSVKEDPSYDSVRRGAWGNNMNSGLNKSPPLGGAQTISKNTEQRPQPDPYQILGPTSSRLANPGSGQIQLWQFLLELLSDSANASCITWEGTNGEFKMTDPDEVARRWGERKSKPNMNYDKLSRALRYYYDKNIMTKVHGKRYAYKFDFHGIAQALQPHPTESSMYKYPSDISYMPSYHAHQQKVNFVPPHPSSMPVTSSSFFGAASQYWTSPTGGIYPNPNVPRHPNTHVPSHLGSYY
# Procedure, shortened: (§1)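 Each value of binding signal is a hexamer's read frequency for a factor divided by the same hexamer's frequency in the tag-only sample. Barcoded, bead-captured GST fusions of human transcription factors made in yeast were pooled with that sample and incubated with 200 nmole of a random double-stranded 16-mer DNA library in Tris/NaCl/DTT/glycerol buffer at room temperature for 30 min. Washing, 0.1% formaldehyde crosslinking, proximity ligation, PCR and Illumina NextSeq500 sequencing followed.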
# ELK1 = target: T2, ELK1 (Homo sapiens, UniProt P19419 1-428); settings: protein: recombinant; tags: N-terminal GST; dsDNA, one strand shown
# T2 sequence: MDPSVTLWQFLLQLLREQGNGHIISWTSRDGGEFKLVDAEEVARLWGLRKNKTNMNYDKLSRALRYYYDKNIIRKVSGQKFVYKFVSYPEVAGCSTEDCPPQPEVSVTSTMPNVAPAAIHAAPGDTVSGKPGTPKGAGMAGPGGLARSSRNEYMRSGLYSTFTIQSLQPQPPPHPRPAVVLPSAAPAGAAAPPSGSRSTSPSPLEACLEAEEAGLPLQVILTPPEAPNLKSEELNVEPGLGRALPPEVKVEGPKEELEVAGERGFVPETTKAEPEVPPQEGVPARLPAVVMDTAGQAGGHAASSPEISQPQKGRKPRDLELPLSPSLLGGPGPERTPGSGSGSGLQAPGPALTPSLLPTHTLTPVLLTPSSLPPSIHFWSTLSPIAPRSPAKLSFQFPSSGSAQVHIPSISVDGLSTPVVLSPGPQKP
# Procedure, shortened: as §1
# GABPA = target: T3, GABPA (Homo sapiens, UniProt Q06546 1-454); settings: protein: recombinant; tags: N-terminal GST; dsDNA, one strand shown
# T3 sequence: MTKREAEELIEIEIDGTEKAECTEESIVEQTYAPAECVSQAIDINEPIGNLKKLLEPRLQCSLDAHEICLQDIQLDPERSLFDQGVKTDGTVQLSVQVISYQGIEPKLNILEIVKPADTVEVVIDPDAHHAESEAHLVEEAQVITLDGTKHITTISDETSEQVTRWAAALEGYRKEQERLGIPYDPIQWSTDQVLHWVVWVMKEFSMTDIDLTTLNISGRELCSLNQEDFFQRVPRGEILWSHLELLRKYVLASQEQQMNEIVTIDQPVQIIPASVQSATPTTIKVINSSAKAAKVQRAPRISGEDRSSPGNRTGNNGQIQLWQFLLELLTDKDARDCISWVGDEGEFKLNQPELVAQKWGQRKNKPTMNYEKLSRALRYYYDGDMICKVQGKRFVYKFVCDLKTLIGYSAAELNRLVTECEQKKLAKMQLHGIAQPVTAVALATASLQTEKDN
# Procedure, shortened: as §1
# ERG = target: T4, ERG (Homo sapiens, UniProt P11308 1-479); settings: protein: recombinant; tags: N-terminal GST; dsDNA, one strand shown
# T4 sequence: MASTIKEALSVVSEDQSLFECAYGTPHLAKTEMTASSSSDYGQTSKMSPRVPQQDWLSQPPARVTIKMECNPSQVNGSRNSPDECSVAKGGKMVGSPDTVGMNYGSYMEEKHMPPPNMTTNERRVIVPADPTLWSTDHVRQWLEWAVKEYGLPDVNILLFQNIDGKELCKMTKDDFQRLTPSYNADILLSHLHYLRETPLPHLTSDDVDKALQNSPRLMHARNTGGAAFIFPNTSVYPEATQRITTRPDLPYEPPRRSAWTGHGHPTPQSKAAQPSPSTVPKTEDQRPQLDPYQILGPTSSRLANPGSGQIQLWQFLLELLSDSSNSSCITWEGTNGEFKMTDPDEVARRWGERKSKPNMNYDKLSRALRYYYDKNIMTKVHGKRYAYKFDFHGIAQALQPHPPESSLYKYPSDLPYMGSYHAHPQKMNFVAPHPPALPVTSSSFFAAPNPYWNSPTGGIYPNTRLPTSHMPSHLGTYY
# Procedure, shortened: as §1
# ELF1 = ELF1 (Homo sapiens, UniProt P32519 1-619); settings: protein: recombinant; tags: N-terminal GST; dsDNA, one strand shown
# Procedure, shortened: as §1
# EHF = target: T5, EHF (Homo sapiens, UniProt Q9NZC4 1-300); settings: protein: recombinant; tags: N-terminal GST; dsDNA, one strand shown
# T5 sequence: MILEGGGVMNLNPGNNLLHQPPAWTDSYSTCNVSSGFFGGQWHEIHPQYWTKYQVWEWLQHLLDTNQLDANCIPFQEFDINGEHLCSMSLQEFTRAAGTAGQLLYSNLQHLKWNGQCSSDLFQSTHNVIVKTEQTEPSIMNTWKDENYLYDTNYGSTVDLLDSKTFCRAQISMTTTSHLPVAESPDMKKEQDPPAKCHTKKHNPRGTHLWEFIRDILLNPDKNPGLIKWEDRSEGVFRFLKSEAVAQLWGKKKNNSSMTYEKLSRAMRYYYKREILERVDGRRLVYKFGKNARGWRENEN
# Procedure, shortened: as §1
# SPI1 = SPI1 (Homo sapiens, UniProt P17947 1-270); settings: protein: recombinant; tags: N-terminal GST; dsDNA, one strand shown
# Procedure, shortened: as §1
# SPIB = SPIB (Homo sapiens, UniProt Q01892 1-262); settings: protein: recombinant; tags: N-terminal GST; dsDNA, one strand shown
# Procedure, shortened: as §1
# ELK3 = target: T6, ELK3 (Homo sapiens, UniProt P41970 1-407); settings: protein: recombinant; tags: N-terminal GST; dsDNA, one strand shown
# T6 sequence: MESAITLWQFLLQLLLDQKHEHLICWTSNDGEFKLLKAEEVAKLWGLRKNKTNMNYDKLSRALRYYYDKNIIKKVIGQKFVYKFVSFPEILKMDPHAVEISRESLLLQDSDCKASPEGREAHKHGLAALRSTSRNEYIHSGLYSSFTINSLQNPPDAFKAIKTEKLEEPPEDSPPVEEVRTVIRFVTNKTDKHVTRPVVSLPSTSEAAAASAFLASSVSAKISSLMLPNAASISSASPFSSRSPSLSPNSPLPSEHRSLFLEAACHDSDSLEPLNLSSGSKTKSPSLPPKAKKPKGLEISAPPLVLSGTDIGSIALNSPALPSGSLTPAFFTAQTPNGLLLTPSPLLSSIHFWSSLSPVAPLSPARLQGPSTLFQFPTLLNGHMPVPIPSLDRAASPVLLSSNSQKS
# Procedure, shortened: as §1
# FEV = target: T7, FEV (Homo sapiens, UniProt Q99581 1-238); settings: protein: recombinant; tags: N-terminal GST; dsDNA, one strand shown
# T7 sequence: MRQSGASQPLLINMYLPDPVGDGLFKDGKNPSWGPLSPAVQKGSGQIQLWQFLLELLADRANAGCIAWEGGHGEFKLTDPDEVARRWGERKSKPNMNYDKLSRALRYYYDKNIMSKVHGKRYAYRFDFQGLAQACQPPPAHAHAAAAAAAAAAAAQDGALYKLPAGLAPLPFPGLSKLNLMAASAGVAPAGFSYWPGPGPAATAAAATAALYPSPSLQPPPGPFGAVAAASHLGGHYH
# Procedure, shortened: as §1
# ETV5 = ETV5 (Homo sapiens, UniProt P41161 1-510); settings: protein: recombinant; tags: N-terminal GST; dsDNA, one strand shown
# Procedure, shortened: as §1
# HSF1 = HSF1 (Homo sapiens, UniProt Q00613 1-529); settings: protein: recombinant; tags: N-terminal GST; chain copies: 3; dsDNA, one strand shown
# Procedure, shortened: as §1
# SPIC = target: T8, SPIC (Homo sapiens, UniProt Q8N5J4 1-248); settings: protein: recombinant; tags: N-terminal GST; dsDNA, one strand shown
# T8 sequence: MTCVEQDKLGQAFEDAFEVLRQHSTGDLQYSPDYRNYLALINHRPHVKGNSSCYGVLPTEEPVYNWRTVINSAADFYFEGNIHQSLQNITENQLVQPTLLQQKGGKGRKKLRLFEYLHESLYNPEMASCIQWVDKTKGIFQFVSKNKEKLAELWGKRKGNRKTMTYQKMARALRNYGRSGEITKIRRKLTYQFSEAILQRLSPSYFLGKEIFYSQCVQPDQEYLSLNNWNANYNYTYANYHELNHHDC
# Procedure, shortened: as §1
# ELF4 = ELF4 (Homo sapiens, UniProt Q99607 1-663); settings: protein: recombinant; tags: N-terminal GST; dsDNA, one strand shown
# Procedure, shortened: as §1
# ELK4 = target: T9, ELK4 (Homo sapiens, UniProt P28324-2 1-405); settings: protein: recombinant; tags: N-terminal GST; dsDNA, one strand shown
# T9 sequence: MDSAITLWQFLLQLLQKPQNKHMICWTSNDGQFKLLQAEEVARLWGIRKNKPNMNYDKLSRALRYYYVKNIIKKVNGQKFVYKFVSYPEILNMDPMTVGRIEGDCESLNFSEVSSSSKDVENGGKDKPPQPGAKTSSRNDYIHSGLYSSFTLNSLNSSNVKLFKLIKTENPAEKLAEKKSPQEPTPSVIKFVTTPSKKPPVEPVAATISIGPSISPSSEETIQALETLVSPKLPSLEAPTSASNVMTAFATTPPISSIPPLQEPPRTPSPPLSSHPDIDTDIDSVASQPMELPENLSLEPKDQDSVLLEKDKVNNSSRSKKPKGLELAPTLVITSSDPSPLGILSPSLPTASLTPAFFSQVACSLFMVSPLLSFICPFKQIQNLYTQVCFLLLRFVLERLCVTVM
# Procedure, shortened: as §1
# ETV2 = target: T10, ETV2 (Homo sapiens, UniProt O00321 1-342); settings: protein: recombinant; tags: N-terminal GST; dsDNA, one strand shown
# T10 sequence: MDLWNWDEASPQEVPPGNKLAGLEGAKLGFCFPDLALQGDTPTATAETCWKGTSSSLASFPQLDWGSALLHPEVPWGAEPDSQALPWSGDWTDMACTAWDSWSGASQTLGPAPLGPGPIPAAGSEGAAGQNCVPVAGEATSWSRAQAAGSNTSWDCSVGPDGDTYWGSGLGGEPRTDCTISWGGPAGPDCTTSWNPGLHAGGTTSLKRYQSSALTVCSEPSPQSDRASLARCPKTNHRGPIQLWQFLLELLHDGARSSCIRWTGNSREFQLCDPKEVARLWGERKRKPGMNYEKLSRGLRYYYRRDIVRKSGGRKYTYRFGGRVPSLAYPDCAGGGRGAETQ
# Procedure, shortened: as §1
# ELF3 = target: T11, ELF3 (Homo sapiens, UniProt P78545 1-371); settings: protein: recombinant; tags: N-terminal GST; dsDNA, one strand shown
# T11 sequence: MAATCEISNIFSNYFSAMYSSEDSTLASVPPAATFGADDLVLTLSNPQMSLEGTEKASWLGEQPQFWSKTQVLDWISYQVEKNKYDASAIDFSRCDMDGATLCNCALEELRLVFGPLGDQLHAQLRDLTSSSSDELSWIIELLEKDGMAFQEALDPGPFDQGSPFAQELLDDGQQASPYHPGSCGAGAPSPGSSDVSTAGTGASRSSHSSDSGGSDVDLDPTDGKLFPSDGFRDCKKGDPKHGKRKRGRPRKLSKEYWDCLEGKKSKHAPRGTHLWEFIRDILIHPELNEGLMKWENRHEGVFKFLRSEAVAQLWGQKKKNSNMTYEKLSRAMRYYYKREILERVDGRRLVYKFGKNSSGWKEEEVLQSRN
# Procedure, shortened: as §1
# CRX = CRX (Homo sapiens, UniProt O43186 1-299); settings: protein: recombinant; tags: N-terminal GST; dsDNA, one strand shown
# Procedure, shortened: as §1
# ETV1 = ETV1 (Homo sapiens, UniProt P50549 1-477); settings: protein: recombinant; tags: N-terminal GST; dsDNA, one strand shown
# Procedure, shortened: as §1
# Sequence of ELF4 (Q99607 whole entry): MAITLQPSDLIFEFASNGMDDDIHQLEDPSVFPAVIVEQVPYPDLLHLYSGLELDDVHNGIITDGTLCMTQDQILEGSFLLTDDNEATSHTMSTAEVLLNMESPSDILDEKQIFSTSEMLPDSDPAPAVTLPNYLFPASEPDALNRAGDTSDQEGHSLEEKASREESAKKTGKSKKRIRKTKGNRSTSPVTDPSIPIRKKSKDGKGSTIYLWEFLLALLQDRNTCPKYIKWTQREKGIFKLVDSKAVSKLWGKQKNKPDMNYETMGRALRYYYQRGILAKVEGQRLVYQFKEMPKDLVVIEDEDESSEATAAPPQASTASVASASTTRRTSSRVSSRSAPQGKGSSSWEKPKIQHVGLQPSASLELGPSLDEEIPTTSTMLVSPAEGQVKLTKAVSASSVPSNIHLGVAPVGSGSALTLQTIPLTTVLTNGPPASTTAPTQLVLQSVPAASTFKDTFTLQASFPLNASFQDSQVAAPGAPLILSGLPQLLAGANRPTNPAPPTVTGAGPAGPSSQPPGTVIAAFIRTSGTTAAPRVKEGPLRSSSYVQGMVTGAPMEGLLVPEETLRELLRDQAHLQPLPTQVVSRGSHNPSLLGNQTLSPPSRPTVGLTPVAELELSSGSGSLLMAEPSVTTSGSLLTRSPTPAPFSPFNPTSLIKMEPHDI
# Sequence of HSF1 (Q00613 whole entry): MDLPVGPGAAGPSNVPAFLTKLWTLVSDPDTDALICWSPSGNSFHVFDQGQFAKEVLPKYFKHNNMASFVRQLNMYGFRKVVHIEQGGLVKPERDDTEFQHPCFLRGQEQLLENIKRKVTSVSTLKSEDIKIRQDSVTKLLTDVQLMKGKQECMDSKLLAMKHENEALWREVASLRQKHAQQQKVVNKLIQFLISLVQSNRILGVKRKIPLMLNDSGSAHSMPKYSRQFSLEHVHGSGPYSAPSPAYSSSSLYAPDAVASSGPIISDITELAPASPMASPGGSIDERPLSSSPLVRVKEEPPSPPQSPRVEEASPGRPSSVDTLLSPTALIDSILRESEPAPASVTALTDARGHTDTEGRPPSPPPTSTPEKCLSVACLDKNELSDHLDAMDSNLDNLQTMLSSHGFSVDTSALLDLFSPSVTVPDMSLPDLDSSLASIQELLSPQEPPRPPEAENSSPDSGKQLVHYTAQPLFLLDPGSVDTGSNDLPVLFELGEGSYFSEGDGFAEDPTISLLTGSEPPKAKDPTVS
# Sequence of CRX (O43186 whole entry): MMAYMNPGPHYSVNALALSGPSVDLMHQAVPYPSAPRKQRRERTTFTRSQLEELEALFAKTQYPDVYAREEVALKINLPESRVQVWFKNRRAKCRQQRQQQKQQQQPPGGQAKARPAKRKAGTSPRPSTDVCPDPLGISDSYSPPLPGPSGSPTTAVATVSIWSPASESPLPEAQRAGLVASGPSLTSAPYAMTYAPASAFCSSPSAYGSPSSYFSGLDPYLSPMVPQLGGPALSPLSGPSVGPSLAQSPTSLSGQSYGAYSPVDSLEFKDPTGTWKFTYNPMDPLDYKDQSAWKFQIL
# Sequence of ELF1 (P32519 whole entry): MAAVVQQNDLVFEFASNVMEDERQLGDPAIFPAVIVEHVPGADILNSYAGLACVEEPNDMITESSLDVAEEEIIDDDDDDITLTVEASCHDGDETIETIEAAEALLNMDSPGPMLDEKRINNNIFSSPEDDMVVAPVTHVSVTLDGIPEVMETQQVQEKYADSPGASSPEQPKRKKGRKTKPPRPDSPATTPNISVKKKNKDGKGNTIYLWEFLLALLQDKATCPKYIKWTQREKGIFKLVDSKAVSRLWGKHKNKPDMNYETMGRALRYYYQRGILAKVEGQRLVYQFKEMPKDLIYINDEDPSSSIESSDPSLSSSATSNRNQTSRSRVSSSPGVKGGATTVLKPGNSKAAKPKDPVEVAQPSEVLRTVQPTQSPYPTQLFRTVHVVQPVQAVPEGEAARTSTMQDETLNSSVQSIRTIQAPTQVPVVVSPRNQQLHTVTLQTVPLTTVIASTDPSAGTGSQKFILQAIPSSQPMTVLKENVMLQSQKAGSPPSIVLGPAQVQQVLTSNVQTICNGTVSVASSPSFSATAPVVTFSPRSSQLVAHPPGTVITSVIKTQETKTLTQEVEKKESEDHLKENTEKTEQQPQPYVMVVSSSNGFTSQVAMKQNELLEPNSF
# Sequence of SPIB (Q01892 whole entry): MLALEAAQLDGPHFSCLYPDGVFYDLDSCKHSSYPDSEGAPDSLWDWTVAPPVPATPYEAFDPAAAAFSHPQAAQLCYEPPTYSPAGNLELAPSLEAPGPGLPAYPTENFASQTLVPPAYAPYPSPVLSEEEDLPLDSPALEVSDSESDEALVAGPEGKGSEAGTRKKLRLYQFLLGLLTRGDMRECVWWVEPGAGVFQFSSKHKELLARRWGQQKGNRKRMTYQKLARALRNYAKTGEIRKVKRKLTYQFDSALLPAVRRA
# Sequence of ETV5 (P41161 whole entry): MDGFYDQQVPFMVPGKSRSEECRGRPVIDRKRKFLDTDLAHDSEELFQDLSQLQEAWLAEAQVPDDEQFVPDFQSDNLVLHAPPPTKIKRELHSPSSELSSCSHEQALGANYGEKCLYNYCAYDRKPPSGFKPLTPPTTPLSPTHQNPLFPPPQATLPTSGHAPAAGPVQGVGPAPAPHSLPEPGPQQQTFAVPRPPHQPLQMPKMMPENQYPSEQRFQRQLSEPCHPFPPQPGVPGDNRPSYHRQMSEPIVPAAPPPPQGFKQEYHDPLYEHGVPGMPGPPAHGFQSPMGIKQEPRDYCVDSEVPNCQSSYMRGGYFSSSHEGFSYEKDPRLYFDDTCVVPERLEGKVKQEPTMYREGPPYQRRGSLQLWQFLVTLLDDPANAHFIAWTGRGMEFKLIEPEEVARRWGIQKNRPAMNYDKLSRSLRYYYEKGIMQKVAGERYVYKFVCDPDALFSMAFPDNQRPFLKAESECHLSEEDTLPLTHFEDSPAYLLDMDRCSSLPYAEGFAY
# Sequence of ETV1 (P50549 whole entry): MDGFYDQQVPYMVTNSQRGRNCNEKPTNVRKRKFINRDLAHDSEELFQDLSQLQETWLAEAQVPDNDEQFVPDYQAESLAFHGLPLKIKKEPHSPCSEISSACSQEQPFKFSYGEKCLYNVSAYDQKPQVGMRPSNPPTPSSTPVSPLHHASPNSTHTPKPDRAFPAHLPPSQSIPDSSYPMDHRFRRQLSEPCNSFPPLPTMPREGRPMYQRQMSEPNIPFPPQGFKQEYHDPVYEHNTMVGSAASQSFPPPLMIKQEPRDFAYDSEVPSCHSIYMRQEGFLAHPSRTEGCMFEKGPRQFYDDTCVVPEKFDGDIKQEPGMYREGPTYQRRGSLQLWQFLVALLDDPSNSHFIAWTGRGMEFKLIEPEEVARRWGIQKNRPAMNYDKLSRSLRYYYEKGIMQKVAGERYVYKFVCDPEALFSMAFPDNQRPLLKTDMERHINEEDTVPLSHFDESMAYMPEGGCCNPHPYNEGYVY
sequence,measurement,setting,value
CCCGAA,binding signal,FLI1,"1.44 fold enrichment (6-mer frequency, TF over GST control)"
same,binding signal,ELK1,"1.26 fold enrichment (6-mer frequency, TF over GST control)"
same,binding signal,GABPA,"1.51 fold enrichment (6-mer frequency, TF over GST control)"
same,binding signal,ERG,"1.18 fold enrichment (6-mer frequency, TF over GST control)"
same,binding signal,ELF1,"1.39 fold enrichment (6-mer frequency, TF over GST control)"
same,binding signal,EHF,"1.3 fold enrichment (6-mer frequency, TF over GST control)"
same,binding signal,SPI1,"1.36 fold enrichment (6-mer frequency, TF over GST control)"
same,binding signal,SPIB,"1.27 fold enrichment (6-mer frequency, TF over GST control)"
same,binding signal,ELK3,"1.2 fold enrichment (6-mer frequency, TF over GST control)"
same,binding signal,FEV,"1.37 fold enrichment (6-mer frequency, TF over GST control)"
same,binding signal,ETV5,"1.36 fold enrichment (6-mer frequency, TF over GST control)"
same,binding signal,HSF1,"2.56 fold enrichment (6-mer frequency, TF over GST control)"
same,binding signal,SPIC,"1.45 fold enrichment (6-mer frequency, TF over GST control)"
same,binding signal,ELF4,"1.37 fold enrichment (6-mer frequency, TF over GST control)"
same,binding signal,ELK4,"1.34 fold enrichment (6-mer frequency, TF over GST control)"
same,binding signal,ETV2,"1.29 fold enrichment (6-mer frequency, TF over GST control)"
same,binding signal,ELF3,"1.47 fold enrichment (6-mer frequency, TF over GST control)"
same,binding signal,CRX,"1.61 fold enrichment (6-mer frequency, TF over GST control)"
same,binding signal,ETV1,"1.29 fold enrichment (6-mer frequency, TF over GST control)"
